Screening results (PubChem BioAssay)
MARV entry inh: inhibitors of Marburg virus binding or cell entry. 1.8% of 300,000 active. Marburg virus pseudotyped entry inhibition, cell reporter. Potency, µM (top dose mostly 37.8 µM), for inactives: at the top dose activity change, negative = inhibition, usual class: inhibitors; calls by dose curve; tested in HEK293 cells; note: potency is the fitted concentration of half-maximal effect; % is set by controls: 0 for no effect and ±100 for the full control effect
FMDV inh: blocks foot and mouth disease virus; 1.2% of 410,000 active; FMDV antiviral cell-based qHTS; Potency, µM (doses to about 57.9 µM), without a hit: at the top dose activity change, negative = inhibition, most hits filed as inhibitors; calls by dose curve; tested in HEK293T cells; note: read-out not given here; potency is the fitted concentration of half-maximal effect; % is set by controls: 0 for no effect and ±100 for the full control effect; nearly all actives have a fitted effect of over 45% in size
Shiga inhibitor: inhibitors of Shiga toxin in Vero cells; Vero cells, Shiga toxin protein synthesis inhibition reporter; inhibition, % at 38.7 µM; 9.2% of 290,000 active; AID 2315; in the data active = inhibition mostly above about 28%, no sharp cut-off; inactive = mostly below about 43%; note: 0% is about no effect
LASV entry inh: inhibitors of Lassa virus binding or cell entry; Lassa virus pseudotype entry inhibition, cell reporter; Potency, µM (top dose mostly 37.9 µM), for inactives: top-dose activity change, negative = inhibition, usual class: inhibitors; 1.2% of 300,000 active; AID 540256; calls by dose curve; tested in HEK293 cells; note: potency is the fitted concentration of half-maximal effect; % is set by controls: 0 for no effect and ±100 for the full control effect; nearly all actives have a fitted effect of over 50% in size
CHX counter: counter-screen for Shiga toxin inhibitors: cycloheximide protein synthesis inhibition; cell reporter, cycloheximide protein synthesis inhibition counterscreen; max response, %; 12% of 300,000 active; in the data active = max response mostly above about 13%, no sharp cut-off; inactive = mostly below about 14%; note: read at 38.3 µM for the half of the compounds with a filed dose; 0% is about no effect
HCV inh: HCV inhibition; 3.4% of 340,000 active; Potency, µM (titrated, usually from 41.8 µM), without a hit: at the top dose activity change, negative = inhibition, actives largely listed as inhibitors; AID 651820; Huh7.5.1 HCVcc-Cre infection, luciferase reporter, 44 h; active = well fitted inhibition curve with a large enough effect; inconclusive = small, poorly fitted or top-dose-only effect, or another doubt; inactive = no such curve, though single readings can be large or run the other way; note: potency is the fitted concentration of half-maximal effect; % is set by controls: 0 for no effect and ±100 for the full control effect
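HCVcc-Cre virus at an moi near 0.5 was added right after compound to cells cultured 4 h from seeding (1,000 cells/well). Luciferase activity was determined 44 h later, 15 min after substrate addition at RT.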
An asterisk follows results filed as active; [ ] = remark or other dose. Compounds with a hit are over-represented: about 13% of the library has one in this group of screens.

CCCCC(=O)Nc1nc2ccc3nc(C)sc3c2s1 was read as FMDV inh 30%, Shiga inhibitor 16, CHX counter 9 and HCV inh 7.9µM*.
Screening Cc1ccc(-c2c[n+](CC(=O)c3ccc(Br)cc3)c3n2CCCCC3)cc1 returned MARV entry inh 10µM*, FMDV inh inconclusive, Shiga inhibitor 28, LASV entry inh inconclusive, CHX counter 10 and HCV inh -8%.
`COc1cc(Nc2nc(SCc3ccccc3Cl)nc3ccccc23)cc(OC)c1` gave FMDV inh -21% and LASV entry inh 14%[46.1 µM].
For COc1cccc(C2CC(c3cccs3)=NN2C(=O)c2ccco2)c1O (centres undefined) the results were MARV entry inh 22%[46.1 µM], FMDV inh -17%, Shiga inhibitor -13, LASV entry inh -22%, CHX counter -1 and HCV inh 14µM*.
Screening O=C(Nc1ccc(S(=O)(=O)N2CCc3ccccc32)cc1)c1ccc2c(c1)OCO2 returned MARV entry inh -27%, FMDV inh -23%, Shiga inhibitor 36*, LASV entry inh 27%[14.3 µM], CHX counter 31* and HCV inh inconclusive.
Screening NC(=O)Cc1nc(-c2ccccc2)cs1 returned MARV entry inh inconclusive, FMDV inh -7%, Shiga inhibitor -2, LASV entry inh 5%, CHX counter 6 and HCV inh 14%.
Screening Cc1ccc(/C(N)=N/OC(=O)c2cc(-c3ccccc3)nc3ccccc23)cc1 returned MARV entry inh -15%, FMDV inh -10%, Shiga inhibitor -6, LASV entry inh -2%, CHX counter 3 and HCV inh inconclusive.
`O=C(NCCCN1CCN(c2ccccc2F)CC1)C1CC(=O)N(C2CCCC2)C1` (centres undefined) gave FMDV inh -14%, Shiga inhibitor -6, CHX counter -7 and HCV inh -2%.
O=C(Nc1ccccc1Cl)c1cc(C2CCCCN2C(=O)CCc2ccccc2)on1 (centres undefined) was read as FMDV inh -24%.
Screening CSc1nsc(SCC(=O)Nc2nc3ccc(C)cc3s2)n1 returned FMDV inh 35%, Shiga inhibitor 34, CHX counter 20* and HCV inh -22%.
For C/C(=N\NC(=O)c1ccccc1)c1ccc(NC(=O)c2cccs2)cc1 the results were MARV entry inh 24%, FMDV inh 12%, Shiga inhibitor 106*, LASV entry inh -2%, CHX counter 23* and HCV inh inconclusive.
`Cc1ccc(Cl)c(N/C=C/C(=O)c2ccccc2)c1` gave FMDV inh 33%, Shiga inhibitor 66*, CHX counter 68* and HCV inh -5%.
Screening COc1ccc(-n2nc(C(=O)NCC(=O)N3CCC(C(N)=O)CC3)c3ccccc3c2=O)cc1 returned MARV entry inh -6%[46.1 µM], FMDV inh -4%, Shiga inhibitor -8, LASV entry inh -15%[46.1 µM], CHX counter -2 and HCV inh 25%.
For CCN(CC)CCNC(=O)c1ccc(NC(=O)c2ccc(Cl)c(S(=O)(=O)N3CCCCCC3)c2)cc1 the results were MARV entry inh inconclusive, FMDV inh -29%, Shiga inhibitor 14, LASV entry inh 10%, CHX counter 1 and HCV inh 14µM*.
Screening CCNc1ccc(S(=O)(=O)N2CCCCC2)cn1 returned FMDV inh -17% and HCV inh 1%.
CCOC(=O)c1c(-c2ccccc2)csc1NC(=O)c1nc(SCC)ncc1Cl was read as MARV entry inh inconclusive, FMDV inh -19% and LASV entry inh 25%[46.1 µM].
For COc1ccc2c(c1)C(c1cccs1)=NNC(c1ccncc1)=N2 the results were FMDV inh -7%, Shiga inhibitor -14, CHX counter -4 and HCV inh 11µM*.
For CCCCC(=O)Nc1ccc2nc(SCC(=O)N3CCCC3)sc2c1 the results were MARV entry inh inconclusive, FMDV inh 8% and LASV entry inh 7%[46.1 µM].
Screening CCOC(=O)N1CCN(C(=O)c2ccc(N(C)S(=O)(=O)c3ccc(C)cc3)cc2)CC1 returned FMDV inh -21%, Shiga inhibitor -6, CHX counter -2 and HCV inh 14µM*.
CCOC(=O)c1sc(NC(=O)Cc2ccc(F)cc2)nc1C was read as MARV entry inh 3%[46.1 µM], FMDV inh -7%, Shiga inhibitor 46, LASV entry inh -7%, CHX counter 29* and HCV inh 29%.
`Cc1cccn2c(=O)c(/C=C(\C#N)S(=O)(=O)c3ccccc3)c(N3CCC(C(N)=O)CC3)nc12` gave MARV entry inh -6%, FMDV inh 9%, Shiga inhibitor -18, LASV entry inh -6%, CHX counter -1 and HCV inh -28%.
CC(C)N(C)c1ncnc2c1ncn2[C@H]1CN(Cc2ccncc2)C[C@@H](CO)O1 was read as FMDV inh -28%.
`COC(=O)CC1(c2ccccc2)C(=O)c2ccccc2C1=O` gave MARV entry inh -13%, FMDV inh -1%, Shiga inhibitor -14, LASV entry inh -13%, CHX counter 1 and HCV inh 22%.
CN(c1ccccc1)S(=O)(=O)c1ccc(NC(=O)c2nc(S(C)(=O)=O)ncc2Cl)cc1 was read as MARV entry inh inconclusive, FMDV inh 11µM*, Shiga inhibitor -23, LASV entry inh inconclusive, CHX counter -18 and HCV inh 10µM*.
Nc1cc2nn(-c3ccccc3)nc2cc1Cl was read as MARV entry inh -26%[46.1 µM], FMDV inh 0%, Shiga inhibitor 141*, LASV entry inh inconclusive, CHX counter 32* and HCV inh inconclusive.
`O=C(c1coc(=O)c(Br)c1)N1CCCc2ccccc21` gave MARV entry inh 14%, FMDV inh 1%, Shiga inhibitor 74*, LASV entry inh -14%, CHX counter 40* and HCV inh -27%.
CCNC(=O)O/N=C(\C)c1sc(-c2ccc(Cl)cc2)nc1C was read as MARV entry inh inconclusive, FMDV inh 18%, Shiga inhibitor 114*, LASV entry inh -29%, CHX counter 52* and HCV inh 10µM*.
For CCOC(=O)c1c(-c2ccc(OC)cc2)csc1NC(=O)C1CCCO1 (centres undefined) the results were MARV entry inh -25%, FMDV inh inconclusive, Shiga inhibitor -5, LASV entry inh inconclusive, CHX counter -1 and HCV inh inconclusive.
Screening C=CCn1c(SCC(=O)N2CCCCCC2)nc2ccccc2c1=O returned MARV entry inh -12%[46.1 µM], FMDV inh -17%, Shiga inhibitor 0, LASV entry inh inconclusive, CHX counter -5 and HCV inh -19%.
Screening COc1ccc2cc(C(C)C(=O)O)ccc2c1 (centres undefined) returned FMDV inh -18%, Shiga inhibitor 1, CHX counter -4 and HCV inh 20%.
Cc1nn(C(C)(C)C)c(C)c1/C=N/OC(=O)Nc1ccc(Cl)cc1 was read as MARV entry inh inconclusive, FMDV inh 5.6µM*, Shiga inhibitor -23, LASV entry inh inconclusive, CHX counter -4 and HCV inh inconclusive.
